Assay results from PubChem BioAssay (NCATS).
Inconclusive results are not listed. A number with no mark means an inactive call. Calls of active or inactive are those of the source. Calls come from the whole dose curve; as a rule, active = well fitted cell-killing curve with a large enough effect; inconclusive = small, poorly fitted or top-dose-only effect; inactive = flat fitted curve, though single readings scatter.

experiment: Cell Viability - LYMP2-015 (AID 971); details: LYMP2-015 lymphoblastoid cell viability; series mostly up to 92.2 µM; activity change, negative = lower viability: at the top concentration; note: nearly all actives have a fitted effect of over 55% in size;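 for activity change, negative = lower viability: 0% = DMSO only and full effect = 92 µM tetraoctylammonium bromide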
Text: NIH Chemical Genomics Center [NCGC]
NIH Molecular Libraries Screening Centers Network [MLSCN]
National Institutes of Environmental Health Sciences [NIEHS]
National Toxicology Program [NTP]
We have developed a 1536-well cell-based assay for quantitative high throughput screening (qHTS) against a number of cell lines to determine in vitro cytotoxicity of small molecules. This particular assay uses a human lymphoblastoid cell line (LYMP2-015) purchased from Coriell Institute for Medical Research.
NCGC Assay Protocol Summary:
The CellTiter-Glo luminescent cell viability assay (Promega) is a homogeneous method to measure the number of viable cells in culture. The end point readout of this assay is based on quantitation of intracellular ATP, an indicator of metabolic activity, using the luciferase reaction. Luciferase catalyzes the oxidation of beetle Luciferin to oxyluciferin and light in the presence of ATP. The luminescent signal is proportional to amount of ATP present.
Using the CellTiter-Glo luminescent cell viability assay, the amount of cellular ATP was measured in the lymphoblastoid cell line with complete culture medium following compound treatment for 24 hours. The assay was performed in opaque white Kalypsys 1536-well plates. In the screen, tetraoctylammonium bromide was used as positive control. Library compounds were measured for their ability to cause acute toxicity in the cell line, as reflected by a decrease in intracellular ATP levels, in a concentration-dependent manner. […] AC50 values were determined from concentration-response data modeled with the standard Hill equation.
qHTS protocol for CellTiter Glo lymphoblastoid cellular assay
[Step] [Parameter] [Value] [Description]
1. Reagent; 5 uL; 2500 lymphoblastoid cells/well
2. Time; 5 hr; 37 C incubation
4. Controls; 23 nL; Tetraoctylammonium bromide 6.4pM to 92 uM
5. Time; 24 hr; 37 C incubation
6. Reagent; 5 uL; CellTiter Glo reagent
7. Time; 30 min; Room Temperature
8. Detection; Luminescence; Viewlux plate reader
Keywords: cell viability, cytotoxicity, lymphoblastoid cell line, luminescence, NTPHTS, NTPHTS_NCGC, NIEHS, DSSTox, MLSMR, MLSCN, NIH Roadmap, qHTS, NCGC
Potency is the fitted concentration of half-maximal effect.

SMILES	activity change, negative = lower viability [%]	Potency
C=C(C)C(=O)OCC1CO1 (stereo not given)	-0.142	
C[C@H]1CCCC(=O)CCC/C=C/c2cc(O)cc(O)c2C(=O)O1	-25.3	
C=CC(=C)C	-8	
COC(=O)NC(=S)Nc1ccccc1NC(=S)NC(=O)OC	-9.68	
C=C(C)C#N	-26.4	
CCSC(=O)Cl	-7.13	
CCCC(=O)Cl	2.73	
C=CC(N)=O	-8.11	
O=NN(c1ccccc1)c1ccccc1	-17.9	
Cc1ccc(O)c(C)c1	-7.62	
C=CCOC(=O)c1ccccc1N	-3.55	
Brc1ccccc1	2.09	
CC(C)(C)OOC(C)(C)C	-4.05	
Clc1cccc(C(Cl)(Cl)Cl)n1	0.754	
ClCBr	-23	
CCOc1ccc(N)cc1	-9	
ClC(Cl)=C(c1ccc(Cl)cc1)c1ccc(Cl)cc1		inactive
ClC(Cl)(Cl)c1ccccc1		inactive
CC(C)(c1ccccc1)c1ccc(O)cc1	-6.91	
CCCCOC(=O)c1ccccc1C(=O)OCCCC	-14.3	

SMILES	activity change, negative = lower viability [%]	Potency
Brc1ccc(Oc2cc(Br)c(Br)cc2Br)c(Br)c1		inactive
O=[N+]([O-])c1ccc(Cl)c(Cl)c1	-9.79	
O=C(O)COc1ccc(Cl)cc1Cl		inactive
Clc1ccc2ccccc2c1	-6.55	
CC(Cl)Cl	-16	
O=C1C(Cl)=C(Cl)C(=O)C(Cl)=C1Cl		39.8 µM (active)
C[C@]12CC[C@H]3[C@@H](CCC4=CC(=O)CC[C@@]43C)[C@@H]1CC[C@@H]2O	-22.1	
c1ccc(-c2ccccc2)cc1	-13.6	
Clc1nc(Cl)nc(Cl)n1	-7.35	
Nc1ccccc1Cl	3.94	
C=CC(=O)OCC	7.38	
C=CCc1ccc(OC)cc1	3.99	
CCC[CH2][Sn]([Cl])([Cl])[Cl]	-10.6	
O=C(Cl)C(Cl)(Cl)Cl	-3.69	
CCNc1nc(Cl)nc(NC(C)C)n1	-12.3	
CC(C)(C)OO		inactive
OCC1CO1 (stereo not given)	4.95	
[O-][Br+2]([O-])O		inactive
O=C(Cl)/C=C/C(=O)Cl	-0.0285	
c1nc[nH]n1	-5.12	
